According to the supplement of paper PMC6555819:

What was measured:
Experiment in all cases: PBM binding z-score (relative to random genomic background probes); higher = stronger binding; sequences stand for … in GC…GCGATTGACAGCGTAGAATGAAGG
[1] = test system: FXR:RXRa (NR concentration 270 nM, RXRa partner concentration 90 nM)
Procedure, shortened: (§1)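 Custom Agilent 4×180K protein-binding microarrays carried double-stranded probes, each with a 34-nt variable region. These regions held direct-repeat seeds, single-nucleotide variants, half-site ablations and random human genomic background sequences. Ligand-free nuclear receptor dimers were incubated on the arrays for 1 h, antibodies against each partner (one per run) detected binding, and scanned fluorescence was regression-normalized. Binding z-scores take the random background probes as reference.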

[2] = test system: LXRa:RXRa (NR concentration 270 nM, RXRa partner concentration 90 nM)
Procedure, shortened: as §1

[3] = test system: LXRa homodimer (NR concentration 270 nM)
Procedure, shortened: as §1

[4] = test system: LXRb:RXRa (NR concentration 270 nM, RXRa partner concentration 90 nM)
Procedure, shortened: as §1

[5] = test system: LXRb homodimer (NR concentration 270 nM)
Procedure, shortened: as §1

[6] = test system: PPARa:RXRa (NR concentration 270 nM, RXRa partner concentration 90 nM)
Procedure, shortened: as §1

[7] = test system: PPARg:RXRa (NR concentration 180 nM, RXRa partner concentration 90 nM)
Procedure, shortened: as §1

[8] = test system: PPARg:RXRa 270nM:90nM, anti-RXR (NR concentration 270 nM, RXRa partner concentration 90 nM)
Procedure, shortened: as §1

[9] = test system: PPARg:RXRa 30nM:10nM, anti-RXR (NR concentration 30 nM, RXRa partner concentration 10 nM)
Procedure, shortened: as §1

[10] = test system: PPARg:RXRa 90nM:30nM, anti-RXR (NR concentration 90 nM, RXRa partner concentration 30 nM)
Procedure, shortened: as §1

Sequence | PBM binding z-score [1] | PBM binding z-score [2] | PBM binding z-score [3] | PBM binding z-score [4] | PBM binding z-score [5] | PBM binding z-score [6] | PBM binding z-score [7] | PBM binding z-score [8] | PBM binding z-score [9] | PBM binding z-score [10]
TTACCAAGGTGAAGGTCGTTAATCCCTCTGTAGA | 1.32 | 1.12 | -0.236 | 1.22 | -0.624 | 2.49 | 2.65 | 3.89 | 1.82 | 3.43
AGAATGAGGTTATTCAGATCAGGGAATTGCGGTC | 2.47 | 1.98 | 0.596 | 1.51 | 0.0526 | 3.31 | 1.58 | 1.96 | 0.851 | 1.27
ATATGTAGGTTAGCTGGGGCCATTCAGACTAGGC | 0.601 | 1.15 | 0.0611 | 0.901 | 0.197 | 2.55 | 3.09 | 2.56 | 0.952 | 2.06
CAAACTGGGTCAAGGTCAAAGTCGGTTTGTGCCA | 6.14 | 4.7 | 2.42 | 4.41 | 0.882 | 5.96 | 9.55 | 7.65 | 6.43 | 7.63
CCTAGCAGGCCAGGGACACTCAAGCATTTCGCTT | -0.315 | -0.301 | -0.372 | -0.68 | -0.928 | -0.453 | 0.0348 | -0.505 | -0.943 | -0.701
TTACCAAGGTGAAAGGTCGTGGATGCACGCCTTG | 3.68 | 3.62 | -0.0355 | 3.01 | -0.715 | 5.66 | 9.46 | 8.31 | 7.31 | 8.54
AGTCAAAGTTCAGGACGAGGTAACGGAAAGCACG | 3.52 | 3.93 | 0.925 | 1.77 | 0.134 | 3.46 | 4.45 | 4.88 | 1.83 | 3.87
TCTTATAGGTAAATGCTAGGTGAAAGTCCGATCT | 1.33 | 1.6 | 0.477 | 1.11 | 0.669 | 1.27 | 0.531 | 2.5 | 3.79 | 3.41
TCATATAGGTAAAAGGTGTAAGTCGGTGTGGTAA | 1.13 | 1.12 | -0.0427 | 1.14 | 0.187 | 3.18 | 5.19 | 6.1 | 5.92 | 7.17
CGAACTAGGTCAAGAGGTCAAAGTCCGCTTCCCG | 7.13 | 6.37 | 6.49 | 5.6 | 1.59 | 6.58 | 10.1 | 7.94 | 7.44 | 8.35
TAGCCCAGGTCATGGGCCAGTATACCACGCGAAC | 5.49 | 3.68 | 0.403 | 2.34 | -0.434 | 4.31 | 3.87 | 3.37 | 0.448 | 2.04
CCTTCCGGGTCACGAGGTTATAGCACGACGAGCG | 5.95 | 4.51 | 0.67 | 3.92 | 0.139 | 5.88 | 7.46 | 6.88 | 3.82 | 6
